Experimental data taken from PubChem BioAssay (NCATS).
Records with an inconclusive call do not appear. Unmarked numbers belong to inactive results. Active and inactive are the calls of the source. Calls come from the whole dose curve; as a rule, active = well fitted inhibition curve with a large enough effect; inconclusive = small, poorly fitted or top-dose-only effect; inactive = flat fitted curve, though single readings scatter.

test system: KB-3-1; assay: Cytotoxic Profiling of Annotated Libraries Using Quantitative High-Throughput Screening (AID 1296008); settings: Five cell lines viability, CellTiter-Glo ATP luminescence, 48-72 h; max response: hits give low values; note: nearly all actives have a fitted effect of over 60% in size
Procedure, shortened: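 Compounds were pin-transferred onto cells and incubated 48 or 72 hr at 37 degree Celsius, 95% humidity. CellTiter-Glo was added, plates sat 10 min at room temperature, then ATP-coupled luminescence was imaged as the viability read-out.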
% is set by controls: 0 for no effect and ±100 for the full control effect; potency is the fitted concentration of half-maximal effect.

Row | Compound | max response | Potency
1 | CCC(C)C(C(=O)OCC[N+](C)(CC)CC)c1ccccc1 (stereo unspecified) | -5.4% | –
2 | O=C[C@H](O)[C@@H](O)[C@H](O[C@H]1O[C@H](CO)[C@@H](O[C@H]2O[C@H](CO)[C@@H](O)[C@H](O)[C@H]2O)[C@H](O)[C@H]1O)[C@H](O)CO | -9.17% | –
3 | CON=C1C[C@]2(C[C@@H]3C[C@@H](C/C=C(\C)C[C@@H](C)/C=C/C=C4\CO[C@@H]5[C@H](O)C(C)=C[C@@H](C(=O)O3)[C@]45O)O2)O[C@H](/C(C)=C/C(C)C)[C@H]1C | – | 20.6 µM (active)
4 | C/C(=C(\CCOC(=O)c1ccccc1)SS/C(CCOC(=O)c1ccccc1)=C(/C)N(C=O)Cc1cnc(C)nc1N)N(C=O)Cc1cnc(C)nc1N | -12.4% | –
5 | O=C(OCCO)c1ccccc1O | -5.64% | –
6 | CC(=O)O[C@H]1CC(C)(C)CC2[C@]13CO[C@@]21CCC2[C@@]4(C)CC[C@H](O[C@@H]5OC[C@H](O[C@@H]6O[C@H](CO)[C@@H](O)[C@H](O)[C@H]6O[C@@H]6OC[C@@H](O)[C@H](O)[C@H]6O)[C@H](O)[C@H]5O[C@@H]5O[C@H](CO)[C@@H](O)[C@H](O)[C@H]5O)[C@@](C)(CO)C4CC[C@@]2(C)[C@]1(C)C[C@H]3O (stereo partly specified) | 4.15% | –
7 | COc1ccc(C(=O)Nc2ccccc2CCC2CCCCN2C)cc1 (stereo unspecified) | -11.1% | –
8 | FC(F)(F)c1ccccc1-c1cc(C(F)(F)F)c2nc(C3=NOC4(CCCCC4)C3)[nH]c2c1 | -18.9% | –
9 | NNc1nnc(Cc2ccncc2)c2ccccc12 | -26.3% | –
10 | CC(CN(C)C)CN1c2ccccc2S(=O)(=O)c2ccccc21 (stereo unspecified) | 23.6% | –
11 | CCCCOC(=O)C(=O)Nc1cccc(-c2nn[nH]n2)c1 | -17% | –
